# The list is not random: actives were taken first. Their share in the collection is about 6.5%.
# Vaccinia mCherry = inhibitors of vaccinia virus infection (mCherry reporter signal); Vaccinia virus mCherry reporter infection, fluorescence; Potency, µM (highest dose often 36.5 µM), most hits filed as inhibitors; actives 0.63% (n = 310,000); AID 720579; calls by dose curve; tested in A549 cells; note: nearly all actives have a fitted effect of over 35% in size
# HCMV inh = human cytomegalovirus inhibition; activity change, negative = inhibition, % at 57.5 µM; actives 4.5% (n = 410,000); AID 1259415; HFF cells, HCMV-luciferase reporter, 72 h; stronger effect = lower value; in the data active = activity change below about -60%; inconclusive = no clear call, values can overlap the other calls; inactive = above about -39%
#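 Human foreskin fibroblasts infected with luciferase-reporter HCMV at MOI 1 PFU/cell, compounds at two doses. Luciferase measured 72 h post infection; normalized to buffer-only basal and Salinomycin (10uM) controls.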
# Vaccinia Venus = vaccinia inhibition (Venus reporter); Vaccinia virus Venus reporter expression, fluorescence; Potency, µM (series often up to 36.5 µM), usual class: inhibitors; actives 0.46% (n = 330,000); calls by dose curve; tested in A549 cells; note: nearly all actives have a fitted effect of over 30% in size
# FMDV inh = foot and mouth disease virus antiviral activity; actives 1.2% (n = 410,000); Potency, µM (titrated, usually from 57.9 µM), usual class: inhibitors; FMDV antiviral cell-based qHTS; calls by dose curve; tested in HEK293T cells; note: read-out not given here; nearly all actives have a fitted effect of over 45% in size
# LASV entry inh = Lassa virus entry inhibition | Lassa virus pseudotype entry inhibition, cell reporter | Potency, µM (series often up to 37.9 µM), hits mostly inhibitors | actives 1.2% (n = 300,000) | AID 540256; calls by dose curve; tested in HEK293 cells; note: nearly all actives have a fitted effect of over 50% in size
# MARV entry inh = Marburg virus entry inhibition; Marburg virus pseudotyped entry inhibition, cell reporter; Potency, µM (series often up to 37.8 µM), usual class: inhibitors; actives 1.8% (n = 300,000); calls by dose curve; tested in HEK293 cells
# Numbers stand for hits; . = inactive; ? = inconclusive; / = no result given; ! = not active in a repeat.
SMILES,Vaccinia mCherry,HCMV inh,Vaccinia Venus,FMDV inh,LASV entry inh,MARV entry inh
COC(=O)[C@H](CC(C)C)N(Cc1ccccc1)S(=O)(=O)N(Cc1ccc(OC)cc1)[C@@H](CC(C)C)C(=O)OC,.,-66,.,?,/,/
CCc1c(C(=O)NC2CCCc3ccccc32)[nH]c(C)c1C(C)=O (stereo not drawn),/,-83,/,.,/,/
Cc1ccc(NC(=O)NCCOCCn2c(=O)oc3ccccc32)c(C)c1,.,.,.,.,.,.
COC(=O)c1cc(CNC(=O)c2ccccc2F)cc(NC(=O)c2ccccc2OC)c1,.,/,.,?,/,/
CCN(CC)CCCN(C(=O)c1cccs1)c1nc(-c2ccc(OC)cc2)cs1,/,/,/,.,?,?
CC(=O)Nc1cccc(NC(=S)Nc2cccc(Cl)c2C)c1,.,.,.,.,/,/
CCOc1ccc(-c2c[n+]3c(n2-c2ccccc2)CCCCC3)cc1,/,-98,/,?,?,?
COc1ccc(CCNC(=O)c2cc(C)nc3c2c(C)nn3-c2ccc(C)cc2)cc1OC,.,.,.,.,.,/
COc1ccc(CCn2c(=N)c(C(=O)NCCN3CCOCC3)cc3c(=O)n4cccc(C)c4nc32)cc1OC,/,-95.3,/,.,/,/
O=C(CSc1nc(-c2ccccc2)c(-c2ccccc2)[nH]1)N1CCN(S(=O)(=O)c2ccccc2)CC1,/,-88,/,?,.,?
Cc1cc(C)c2cc(CN(CCN3CCCC3)C(=O)Nc3ccc(F)cc3)c(=O)[nH]c2c1,/,.,.,.,?,4µM
OC[C@@H]1CN(Cc2ccco2)C[C@H](n2cnc3c(NCc4ccc(F)cc4)ncnc32)O1,.,-68.6,.,.,/,/
O=C(Nc1ccc2c(c1)OCCO2)c1coc2ccccc2c1=O,?,.,.,7.94µM,.,.
CCN(CC)C(=O)CSc1nc(-c2ccccc2)cc(-c2ccc(OC)cc2)c1C#N,.,-65,.,.,.,.
COc1cccc(NC(=O)c2cc3c(=O)n(Cc4cccnc4)ccc3nc2C)c1,.,.,.,.,.,/
CC(=O)/C(N=Nc1cc2c(c([N+](=O)[O-])c1C)C(C)(C)CC2(C)C)=C(\C)O,.,.,.,25.1µM,.,.
CS(=O)(=O)c1ccc(C(=O)OCC(=O)NC23CC4CC(CC(C4)C2)C3)cc1[N+](=O)[O-],?,.,?,35µM,.,?
COc1ccc(N2CCn3c2nc2c3c(=O)n(CCCc3ccccc3)c(=O)n2C)c(OC)c1,/,-90,/,13µM,?,?
Cc1ncc(CO)c2c1Oc1nc(-c3ccccc3)nc(SCC(=O)Nc3cccc(C(F)(F)F)c3)c1C2,.,.,.,.,.,/
COc1cccc(C2CC(=O)Nc3c2c(=O)n(C)c2nc4ccccc4n32)c1 (stereo not drawn),.,.,.,.,.,.
COc1ccc2cc1Oc1ccc(cc1)C[C@H]1c3cc(c(OC)cc3CCN1C)Oc1c(OC)c(OC)cc3c1[C@@H](C2)N(C)CC3,.,-66,.,.,/,/
COc1ccc(Nc2nc3ccccc3n3c(N)nnc23)cc1,.,.,.,.,.,?
O=C(c1cc2cc3ccc(Cl)cc3nc2o1)N1CCN(c2cccc(Cl)c2)CC1,.,.,.,.,.,.
CCOc1ccccc1C(=O)Nc1cc2c(cc1N1CCCC1)n(CC)c(=O)n2CC,/,.,/,?,/,/
CN1N=C(C(C)(C)C)CC1=O,.,?,.,.,.,22µM
SMILES,Vaccinia mCherry,HCMV inh,Vaccinia Venus,FMDV inh,LASV entry inh,MARV entry inh
COc1cccc(-c2nc(NC3CCCC3)c3ccccc3n2)c1O,/,/,/,28µM,/,/
CCOc1ccc(N2C(=O)C(c3nnnn3Cc3ccccc3)N(CCOC)C2=O)cc1 (stereo not drawn),/,.,/,/,/,/
COc1cccc(N2CCN(C(=O)c3ccc(CS(=O)Cc4ccc(Cl)cc4)o3)CC2)c1 (stereo not drawn),.,.,.,.,.,.
Cn1c(=O)c2c(nc(N3CCOCC3)n2Cc2ccc(Br)cc2)n(C)c1=O,.,.,.,.,.,.
NC(N)=N/N=C/c1ccccc1Cl,?,.,.,.,/,/
Cc1ccc(C(=O)NCC(=O)OCC(=O)c2cccc3ccccc23)cc1,.,/,.,/,/,/
Cc1nc2ccn(Cc3cccs3)c(=O)c2cc1C(=O)NCc1ccc(Br)cc1,.,-63,.,.,.,/
NC(=S)NN=C1c2cc(S(=O)(=O)N3CCOCC3)ccc2-c2ccc(S(=O)(=O)N3CCOCC3)cc21,.,.,.,.,.,.
O=C(CN1CCCC1)Nc1ccc(Oc2ccc(NC(=O)CN3CCCC3)cc2)cc1,.,.,.,.,13µM,2.1µM
Nc1ncnc(NC2CCS(=O)(=O)C2)c1[N+](=O)[O-] (stereo not drawn),.,.,.,.,.,.
O=[N+]([O-])c1ccc(Sc2nnnn2-c2ccccc2)c(Cl)c1,/,-73.1,/,?,.,.
Cc1cc(Br)ccc1NC(=S)NCCc1ccccc1,.,-66.2,.,.,?,.

# Assay outcomes as filed in PubChem BioAssay.
